{"source": "PubChem BioAssay (EPA / NIEHS)", "note": "Records with an inconclusive call do not appear. Where a structure was tested more than once in an assay, its records may differ in their call. Activity calls are given as the source filed them. Rule for the calls: active = hit-call score of the fitted dose curve at least 0.9, where 1 is the maximum; inconclusive = response in the unintended direction; inactive = score below 0.9."}
{"assay": "ACEA_AR_antagonist_AUC_viability: ACEA Biosciences xCELLigence Real-Time Cell Analysis on Androgen Receptor Antagonism for Viability (AID 2283776);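 note: area under impedance growth curve at 80 h after dosing as viability; hits lower the growth signal relative to DMSO meaning cytotoxicity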", "experimental": "ACEA_AR_antagonist is a cell-based, single-readout assay that uses 22Rv1, a human prostate cancer cell line, with measurements taken at 80 hours after chemical dosing in a 384-well plate, although TO5 and TO6 (mc0.srcf) used a 96-well plate. Differences in plate size can be ignored given data normalization.ACEA_AR_80hr is one of two assay component(s) measured or calculated from the […] assay. It is designed to make measurements of real-time cell-growth kinetics, a form of growth reporter, as detected with electrical impedance signals by Real-Time Cell Electrode Sensor (RT-CES) technology.Data from the assay component ACEA_AR_antagonist_AUC_viability was analyzed in the positive analysis fitting direction relative to DMSO as the negative control and baseline of activity. Using a type of growth reporter, loss-of-signal activity can be used to understand changes in the viability. Furthermore, this assay endpoint can be referred to as a secondary readout, because this assay has produced multiple assay endpoints where this one serves a viability function. To generalize the intended target to other relatable targets, this assay endpoint is annotated to the cell cycle intended target family, where the subfamily is cytotoxicity.\nThe xCELLigence system Multi-E-Plate stations were used to measure the time-dependent response to chemicals. Each compound was tested in an eight-point, 1:4 serial dilution series starting at a maximum final concentration of 100 uM. A maximum starting concentration of 0.5% DMSO was present in the 100 uM chemical samples and was diluted along with the test article dilution series. The screen was performed in biological duplicate using two separate, 96-well, E-Plates 96 for each dilution series (n = 2). Positive controls (MG132 and testosterone) and a negative control (assay media) were tested in quadruplicate on each testing plate. Then, 0.5% and 0.125% DMSO were tested in duplicates in each plate to serve as solvent controls for the 2 highest concentrations of testing compounds: 100 uM and 25 uM. Reference compounds were tested with 8 concentrations with 1:5 serial dilutions. All screening was carried out by ACEA Biosciences, Inc. (San Diego, CA). 22Rv1 cells purchased from ATCC were maintained in media supplemented with 10% fetal bovine serum (FBS). Before screening, 22Rv1 cells were preconditioned in assay medium. Cells were then detached and seeded in E-Plates 96 in assay medium. After overnight monitoring of growth once every hour, compounds were added to […] cells and remained in the medium until the end of the experiment. Cellular responses were then recorded once every 5 min for the first 5 h, and once every hour for an additional 100 h."}
{"compound": "CCOC(=O)CC(SP(=S)(OC)OC)C(=O)OCC", "note": "(stereo not given)", "AC50": "85.1 µM (active)"}
{"compound": "Cc1cc(Cl)ccc1OCC(=O)O", "outcome": "inactive"}
{"compound": "CCCCNC(=O)OCC#CI", "AC50": "13.9 µM (active)"}
{"compound": "N#Cc1nn(-c2c(Cl)cc(C(F)(F)F)cc2Cl)c(N)c1S(=O)C(F)(F)F", "note": "(stereo not given)", "AC50": "31.2 µM (active)"}
{"compound": "CCOc1cc(Oc2ccc(C(F)(F)F)cc2Cl)ccc1[N+](=O)[O-]", "AC50": "12.9 µM (active)"}
{"compound": "COC(=O)C(C)Oc1ccc(Oc2ccc(Cl)cc2Cl)cc1", "note": "(stereo not given)", "AC50": "50 µM (active)"}
{"compound": "CCOP(=S)(OCC)SCn1c(=O)oc2cc(Cl)ccc21", "AC50": "76.9 µM (active)"}
{"compound": "CCCC1COC(Cn2cncn2)(c2ccc(Cl)cc2Cl)O1", "note": "(stereo not given)", "AC50": "74.8 µM (active)"}
{"compound": "COc1cnc(OC)n2nc(NS(=O)(=O)c3c(OCC(F)F)cccc3C(F)(F)F)nc12", "outcome": "inactive"}
{"compound": "C=CCC1=C(C)[C@@H](OC(=O)[C@@H]2[C@@H](C=C(C)C)C2(C)C)CC1=O", "AC50": "61.3 µM (active)"}
{"compound": "Fc1ccc(Oc2ccnc3cc(Cl)cc(Cl)c23)cc1", "AC50": "60 µM (active)"}
{"compound": "C#CCOS(=O)OC1CCCCC1Oc1ccc(C(C)(C)C)cc1", "note": "(stereo not given)", "AC50": "21.7 µM (active)"}
{"compound": "CON(C)C(=O)Nc1ccc(Cl)c(Cl)c1", "AC50": "15.8 µM (active)", "outcome": "inactive"}
{"compound": "CC(C)(C)c1ccc(CSc2cnn(C(C)(C)C)c(=O)c2Cl)cc1", "AC50": "26.9 µM (active)"}
{"compound": "CNC(=O)ON=CC(C)(C)SC", "outcome": "inactive"}
{"compound": "COC(=O)c1ccccc1C(=O)OC", "outcome": "inactive"}
{"compound": "N#CC(CCc1ccc(Cl)cc1)(Cn1cncn1)c1ccccc1", "note": "(stereo not given)", "AC50": "25.7 µM (active)"}
{"compound": "CN(C)C(=S)SSC(=S)N(C)C", "AC50": "22.6 µM (active)"}
{"compound": "COc1ccc(C(c2ccc(OC)cc2)C(Cl)(Cl)Cl)cc1", "AC50": "76.7 µM (active)"}
{"compound": "CNC(=S)S", "outcome": "inactive"}
{"compound": "CCNc1nc(Cl)nc(NCC)n1", "outcome": "inactive"}
{"compound": "CC1COC(Cn2cncn2)(c2ccc(Oc3ccc(Cl)cc3)cc2Cl)O1", "note": "(stereo not given)", "AC50": "30.3 µM (active)"}
{"compound": "CC(C)C1(C)N=C(c2nc3ccccc3cc2C(=O)O)NC1=O", "note": "(stereo not given)", "outcome": "inactive"}
{"compound": "C=CC1(C)OC(=O)N(c2cc(Cl)cc(Cl)c2)C1=O", "note": "(stereo not given)", "AC50": "83.7 µM (active)"}
{"compound": "N#Cc1cc(Br)c(O)c(Br)c1", "AC50": "52.1 µM (active)"}
{"compound": "CS/C(C)=N/OC(=O)N(C)SN(C)C(=O)O/N=C(\\C)SC", "AC50": "77.9 µM (active)"}
{"compound": "CCNc1nc(Cl)nc(NC(C)C)n1", "outcome": "inactive"}
{"compound": "O=C(O)c1nc(Cl)ccc1Cl", "outcome": "inactive"}
{"compound": "Cc1c(F)c(F)c(COC(=O)C2C(/C=C(\\Cl)C(F)(F)F)C2(C)C)c(F)c1F", "note": "(stereo not given)", "AC50": "30.6 µM (active)"}
{"compound": "COC(=O)C=C(C)OP(=O)(OC)OC", "AC50": "19 µM (active)"}
{"compound": "CCc1nn(C)c(C(=O)NCc2ccc(C(C)(C)C)cc2)c1Cl", "AC50": "19.4 µM (active)"}
{"compound": "CC(Oc1ccc(Cl)cc1Cl)C(=O)O", "note": "(stereo not given)", "outcome": "inactive"}
{"compound": "COP(N)(=O)SC", "note": "(stereo not given)", "outcome": "inactive"}
{"compound": "CCCCC(CC)COC(=O)c1ccccc1C(=O)OCC(CC)CCCC", "note": "(stereo not given)", "AC50": "61.8 µM (active)"}
{"compound": "CCCCNC(=O)n1c(NC(=O)OC)nc2ccccc21", "AC50": "61.6 µM (active)"}
{"compound": "CCON=C(CC)C1=C(O)CC(c2c(C)cc(C)cc2C)CC1=O", "note": "(stereo not given)", "outcome": "inactive"}
{"compound": "Cc1ccc(-c2c(Cl)nc(C#N)n2S(=O)(=O)N(C)C)cc1", "AC50": "16.1 µM (active)"}
{"compound": "CCCCOC(=O)c1ccccc1C(=O)OCCCC", "AC50": "66.1 µM (active)"}
{"compound": "CC(C)Oc1cc(-n2nc(C(C)(C)C)oc2=O)c(Cl)cc1Cl", "AC50": "50 µM (active)"}
